These results are taken from PubChem BioAssay (EPA / NIEHS).

Records with an inconclusive call do not appear. Activity calls are given as the source filed them. Rule for the calls, unless noted: active = hit-call score of the fitted dose curve at least 0.9, where 1 is the maximum; inactive = score below 0.9.

Experiment [1] deals with Glucocorticoid receptor (Homo sapiens) (UniProt P04150). As to the kind of experiment: ATG_GR_TRANS: Attagene TRANS-FACTORIAL HepG2 Assay for human Glucocorticoid Receptor (GR) (AID 2282978; active = hit-call score of the fitted dose curve at least 0.9, where 1 is the maximum;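 note: activators score as hits since higher reporter transcript over DMSO is fitted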). Conditions: HepG2 Attagene TRANS GR reporter, mRNA transcription. The essentials:
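HepG2 transient transfection, multiple reporter units, GAL4-UAS under NR-GAL4 chimera control. 24 h treatment. Reporter mRNA by RT-PCR/CE fluorescence, DMSO as negative control.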

The target in experiment [2] is Bile acid receptor (Homo sapiens) (UniProt Q96RI1). Put plainly: ATG_FXR_TRANS: Attagene TRANS-FACTORIAL HepG2 Assay for Farnesoid X Receptor (FXR) (AID 2282979; active = hit-call score of the fitted dose curve at least 0.9, where 1 is the maximum;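 note: hits raise reporter mRNA above DMSO so AC50 marks FXR activation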). Particulars: HepG2 Attagene TRANS FXR-GAL4 reporter transcription. Summed up:
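HepG2 cells were transiently transfected with GAL4-UAS reporters driven by chimeric NR-Gal4 proteins and dosed for 24 h. Reporter mRNA was quantified by RT-PCR, fluorescent labelling, HpaI digestion and capillary electrophoresis, with gain of signal scored versus DMSO.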

For experiment [3], the target named is Oxysterols receptor LXR-alpha (Homo sapiens) (UniProt Q13133). As to the kind of experiment: ATG_LXRa_TRANS: Attagene TRANS-FACTORIAL HepG2 Assay for human Liver X Receptor alpha (LXRa) (AID 2282980; active = hit-call score of the fitted dose curve at least 0.9, where 1 is the maximum). Particulars: HepG2 Attagene TRANS reporter, LXRa transactivation. The essentials:
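HepG2 cells transiently transfected with GAL4-UAS reporter units for chimeric NR-Gal4 proteins, exposed to chemicals for 24 h. Reporter mRNA quantified by RT-PCR and capillary electrophoresis; gain of signal fitted relative to DMSO.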

Experiment [4] addresses Oxysterols receptor LXR-beta (Homo sapiens) (UniProt P55055). As to the kind of experiment: ATG_LXRb_TRANS: Attagene TRANS-FACTORIAL HepG2 Assay for human Liver X Receptor beta (LXRb) (AID 2282981; active = hit-call score of the fitted dose curve at least 0.9, where 1 is the maximum). Conditions: HepG2 Attagene TRANS GAL4-LXRb reporter, mRNA. Summed up: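 HepG2 cells transiently transfected with multiple reporter transcription units carrying chimeric NR-Gal4 proteins acting on GAL4-UAS reporters; compound exposure 24 h. Reporter mRNA quantified by RT-PCR, 6-FAM labelling, HpaI digestion and capillary electrophoresis; gain of signal versus DMSO.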

The target of experiment [5] is Hepatocyte nuclear factor 4-alpha (Homo sapiens) (UniProt P41235). As to the kind of experiment: ATG_HNF4a_TRANS: Attagene TRANS-FACTORIAL HepG2 Assay for human Hepatocyte Nuclear Factor 4 alpha (HNF4a) (AID 2282982; active = hit-call score of the fitted dose curve at least 0.9, where 1 is the maximum). Particulars: HepG2 HNF4a transactivation reporter, mRNA readout. The essentials:
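HepG2 cells transiently transfected with multiplexed GAL4-UAS reporter units responsive to chimeric NR-GAL4 proteins; compound exposure 24 h. Reporter mRNA quantified by RT-PCR, 6-FAM labelling, HpaI digestion and capillary electrophoresis; gain of signal versus DMSO baseline.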

A short description of experiment [6]: ATG_M_32_TRANS: Attagene TRANS-FACTORIAL HepG2 Assay for M32 Transcription Factor (Internal Marker) (AID 2282984; active = hit-call score of the fitted dose curve at least 0.9, where 1 is the maximum;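 note: transcript level of a background control reporter unit measured by RT-PCR and capillary electrophoresis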). Particulars: HepG2 Attagene TRANS M32 internal marker reporter. The essentials: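 HepG2 cells transiently transfected with multiple GAL4-UAS reporter transcription units, dosed for 24 hours; reporter mRNA quantified by RT-PCR, 6-FAM primer extension, HpaI digestion and capillary electrophoresis. Gain-of-signal fitted versus DMSO baseline; internal background-control marker.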

In experiment [7] the target is Nuclear receptor subfamily 4 group A member 2 (Homo sapiens) (UniProt P43354). As to the kind of experiment: ATG_NURR1_TRANS: Attagene TRANS-FACTORIAL HepG2 Assay for human Nuclear Receptor Related Protein 1 (NURR1) (AID 2282985; active = hit-call score of the fitted dose curve at least 0.9, where 1 is the maximum). Conditions: HepG2 Attagene TRANS reporter, mRNA readout. The essentials: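 HepG2 cells transiently transfected with GAL4-UAS reporter units and chimeric NR-Gal4 constructs; chemical exposure 24 h. Reporter mRNA quantified by RT-PCR, fluorescent labelling and capillary electrophoresis; gain of signal fitted relative to DMSO baseline.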

The target in experiment [8] is Transcriptional activator Myb (Homo sapiens) (UniProt P10242). As to the kind of experiment: ATG_Myb_CIS: Attagene CIS-FACTORIAL HepG2 Assay for human Myeloblastosis (Myb) Proto-Oncogene Transcription Factor (AID 2282986). Particulars: HepG2 Attagene CIS-FACTORIAL Myb reporter transcription; actives raise or lower the signal. The essentials:
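Multiplexed cis-reporter system in HepG2: transient transfection, 24 h treatment, mRNA readout by RT-PCR and capillary electrophoresis. Both increases and decreases are scored versus DMSO negative control.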

Experiment [9] concerns the target Nuclear respiratory factor 1 (Homo sapiens) (UniProt Q16656). As to the kind of experiment: ATG_NRF1_CIS: Attagene CIS-FACTORIAL HepG2 Assay for human Nuclear Respiratory Factor 1 (NRF1) Orphan Gene (AID 2282987). Particulars: HepG2 NRF1 cis-element reporter, Attagene multiplex; actives raise or lower the signal. Summed up: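 Endogenous factor activity was captured via cis-element-driven reporter transcripts in HepG2 cells. Following 24 h chemical treatment, transcripts were quantified by RT-PCR and capillary electrophoresis.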

Experiment [10] can be described thus: ATG_NFI_CIS: Attagene CIS-FACTORIAL HepG2 Assay for human Nuclear Factor I (NFI) (AID 2282989). Particulars: HepG2 cis-regulatory reporter, NFI response element transcription; actives raise or lower the signal. The essentials: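 After transient transfection of HepG2 with cis-promoter reporter constructs and 24 h dosing, RNA is reverse-transcribed, amplified, 6-FAM end-labelled and HpaI-digested before capillary analysis. Bidirectional curve fitting against DMSO.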

The target of experiment [11] is Myc proto-oncogene protein (Homo sapiens) (UniProt P01106). Put plainly: ATG_Myc_CIS: Attagene CIS-FACTORIAL HepG2 Assay for human Myelocytomatosis (Myc) Proto-Oncogene Transcription Factor (AID 2282990). Particulars: HepG2, Attagene cis-reporter transcription factor activity; actives raise or lower the signal. The essentials:
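HepG2 cells transiently transfected with multiple cis-promoter-driven reporter transcription units, so endogenous TF activity is read. After 24 h compound exposure, reporter mRNA was quantified by RT-PCR, 6-FAM labelling, HpaI digestion and capillary electrophoresis; bidirectional fit versus DMSO.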

Experiment [12] can be described thus: ATG_NF_kB_CIS: Attagene CIS-FACTORIAL HepG2 Assay for human Nuclear Factor Kappa B (NF-kB) (AID 2282991). Conditions: HepG2 Attagene cis-factorial NF-kB reporter mRNA; actives raise or lower the signal. The essentials: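 After 24 h compound incubation, transfected HepG2 cells yield total RNA; reporter cDNA is PCR-amplified, end-labelled with 6-FAM, HpaI-digested and analysed on a genetic analyser. Endogenous factor activity, DMSO-referenced bidirectional fit.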

Experiment [13] in a line: ATG_NRF2_ARE_CIS: Attagene CIS-FACTORIAL HepG2 Assay for human Nuclear Factor Erythroid 2 Related Factor 2 (NFR2) response to Antioxidant Response Elements (ARE) (AID 2282992). Conditions: HepG2 Attagene ARE/NRF2 reporter, transcription factor activity; actives raise or lower the signal. Summed up: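 Cis-factorial assay: transfected HepG2 reporter library, 24 h dosing, mRNA readout via RT-PCR/CE; DMSO-referenced bidirectional analysis.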

The nature of experiment [14]: ATG_Oct_MLP_CIS: Attagene CIS-FACTORIAL HepG2 Assay for human Octamer-Binding Transcription Factor (Oct) (AID 2282993). Conditions: HepG2 Attagene cis-factorial Oct reporter, mRNA; actives raise or lower the signal. Summed up:
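Cells of the HepG2 line express promoter-controlled reporter sequences whose mRNA levels, after 24 h treatment, are measured by RT-PCR and capillary electrophoresis. Increases and decreases are scored relative to DMSO.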

Experiment [15] addresses Cellular tumor antigen p53 (Homo sapiens) (UniProt P04637). Put plainly: ATG_p53_CIS: Attagene CIS-FACTORIAL HepG2 Assay for human p53 Transcription Factor (AID 2282994). Conditions: HepG2 p53 cis-element reporter, Attagene mRNA; actives raise or lower the signal. Summed up:
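Using HepG2 hepatoma cells carrying cis-acting multiplexed reporters, mRNA induction is detected after a 24 h exposure. Gain- and loss-of-signal responses are fitted relative to DMSO-treated cells.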

Experiment [16] is described as follows: BSK_3C_TissueFactor: BioMAP Diversity Plus: 3C Assay for Tissue Factor Biomarker Activity (AID 2282997). Particulars: BioMAP 3C HUVEC, tissue factor biomarker readout; actives raise or lower the signal. The essentials: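 HUVEC were treated 24 h, then surface tissue factor measured by ELISA and fitted bidirectionally against DMSO. Parallel SRB total-protein staining assessed overt cytotoxicity at the same time point.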

A short description of experiment [17]: BSK_3C_uPAR: BioMAP Diversity Plus: 3C Assay for Urokinase-type plasminogen activator receptor (uPAR) Biomarker Activity (AID 2282998). Conditions: BioMAP 3C HUVEC, uPAR biomarker ELISA; actives raise or lower the signal. Summed up:
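Endothelial primary cells of human umbilical vein origin received test chemical; 24 h later uPAR was assayed by ELISA. Fitting was bidirectional, DMSO as negative control.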
(In an ELISA, binding on a coated surface is turned into a signal by an enzyme label.)

Experiment [18] in a line: ATG_M_06_TRANS: Attagene TRANS-FACTORIAL HepG2 Assay for M06 Transcription Factor (Internal Marker) (AID 2282983; active = hit-call score of the fitted dose curve at least 0.9, where 1 is the maximum;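 note: reporter transcript level by RT-PCR then capillary electrophoresis fluorescence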). Particulars: HepG2 Attagene TRANS M06 internal marker reporter. Summed up:
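HepG2 cells transiently transfected with GAL4-UAS multiple reporter units, dosed 24 h. Reporter RNA reverse-transcribed, PCR-amplified, 6-FAM-labeled, HpaI-digested and quantified by capillary electrophoresis; this internal-marker signal fitted upward relative to DMSO.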

Experiment [19] can be described thus: BSK_3C_VCAM1: BioMAP Diversity Plus: 3C Assay for Vascular cell adhesion molecule 1 (VCAM1) Biomarker Activity (AID 2282999). Particulars: BioMAP 3C HUVEC, VCAM1 ELISA, cytokine-stimulated; actives raise or lower the signal. Summed up:
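Human umbilical vein endothelial cells were dosed with compound for 24 h, after which cell-surface VCAM-1 was quantified by ELISA. Bidirectional curve fitting used DMSO as negative control and activity baseline.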

Nuclear respiratory factor 1 (Homo sapiens), sequence (Q16656 whole entry, looked up): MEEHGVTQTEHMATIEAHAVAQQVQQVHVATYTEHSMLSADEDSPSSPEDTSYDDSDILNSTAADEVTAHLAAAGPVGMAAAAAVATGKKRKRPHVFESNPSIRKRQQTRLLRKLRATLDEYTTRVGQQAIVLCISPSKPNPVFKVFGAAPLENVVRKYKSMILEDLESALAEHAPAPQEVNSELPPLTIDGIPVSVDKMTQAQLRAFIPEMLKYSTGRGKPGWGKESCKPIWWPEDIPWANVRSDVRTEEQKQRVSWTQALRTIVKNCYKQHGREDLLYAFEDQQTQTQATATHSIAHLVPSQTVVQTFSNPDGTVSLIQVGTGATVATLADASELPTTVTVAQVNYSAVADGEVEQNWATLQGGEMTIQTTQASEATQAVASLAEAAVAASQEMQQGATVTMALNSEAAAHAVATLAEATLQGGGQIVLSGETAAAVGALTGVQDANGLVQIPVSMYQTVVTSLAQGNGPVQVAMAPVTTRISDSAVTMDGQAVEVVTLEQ
Bile acid receptor (Homo sapiens), sequence (Q96RI1 whole entry, looked up, the tested form may be a part): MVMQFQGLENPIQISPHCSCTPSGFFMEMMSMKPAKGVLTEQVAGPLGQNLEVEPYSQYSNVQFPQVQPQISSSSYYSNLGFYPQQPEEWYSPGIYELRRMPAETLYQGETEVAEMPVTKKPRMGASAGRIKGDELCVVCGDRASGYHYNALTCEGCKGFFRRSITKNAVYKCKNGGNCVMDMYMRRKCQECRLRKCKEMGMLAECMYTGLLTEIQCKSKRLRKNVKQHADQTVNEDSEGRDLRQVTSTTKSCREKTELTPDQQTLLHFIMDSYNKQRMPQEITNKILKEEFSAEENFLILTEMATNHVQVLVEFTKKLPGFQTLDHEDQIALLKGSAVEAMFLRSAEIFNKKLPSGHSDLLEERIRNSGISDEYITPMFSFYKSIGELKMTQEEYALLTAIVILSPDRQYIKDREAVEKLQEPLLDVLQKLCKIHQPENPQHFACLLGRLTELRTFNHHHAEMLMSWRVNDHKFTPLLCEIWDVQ
Hepatocyte nuclear factor 4-alpha (Homo sapiens), sequence (P41235 whole entry, looked up, the tested form may be a part): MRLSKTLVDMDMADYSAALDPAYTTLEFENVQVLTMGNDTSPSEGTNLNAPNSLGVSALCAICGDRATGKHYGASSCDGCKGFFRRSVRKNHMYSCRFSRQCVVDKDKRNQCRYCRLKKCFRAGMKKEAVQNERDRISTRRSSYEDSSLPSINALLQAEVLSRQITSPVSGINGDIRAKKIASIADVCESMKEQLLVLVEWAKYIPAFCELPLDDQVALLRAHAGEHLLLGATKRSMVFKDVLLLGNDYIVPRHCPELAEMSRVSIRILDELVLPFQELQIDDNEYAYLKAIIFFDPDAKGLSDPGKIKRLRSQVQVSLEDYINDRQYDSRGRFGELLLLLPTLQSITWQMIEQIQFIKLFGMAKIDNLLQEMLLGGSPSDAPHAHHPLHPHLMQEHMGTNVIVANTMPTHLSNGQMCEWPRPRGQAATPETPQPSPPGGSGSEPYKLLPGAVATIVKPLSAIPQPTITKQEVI
Oxysterols receptor LXR-beta (Homo sapiens), sequence (P55055 whole entry, looked up, the tested form may be a part): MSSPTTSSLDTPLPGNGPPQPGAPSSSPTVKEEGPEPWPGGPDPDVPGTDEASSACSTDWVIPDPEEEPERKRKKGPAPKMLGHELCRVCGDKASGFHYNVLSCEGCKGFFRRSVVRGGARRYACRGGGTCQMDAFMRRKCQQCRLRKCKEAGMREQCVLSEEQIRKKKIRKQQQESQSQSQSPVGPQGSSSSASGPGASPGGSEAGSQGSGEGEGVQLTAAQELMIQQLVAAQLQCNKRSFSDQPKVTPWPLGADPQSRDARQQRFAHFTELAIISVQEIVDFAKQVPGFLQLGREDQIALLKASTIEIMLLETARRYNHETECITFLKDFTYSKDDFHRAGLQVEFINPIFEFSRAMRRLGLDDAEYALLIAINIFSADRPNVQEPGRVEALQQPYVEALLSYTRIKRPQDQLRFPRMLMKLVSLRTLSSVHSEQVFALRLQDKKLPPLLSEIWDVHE
Nuclear receptor subfamily 4 group A member 2 (Homo sapiens), sequence (P43354 whole entry, looked up, the tested form may be a part): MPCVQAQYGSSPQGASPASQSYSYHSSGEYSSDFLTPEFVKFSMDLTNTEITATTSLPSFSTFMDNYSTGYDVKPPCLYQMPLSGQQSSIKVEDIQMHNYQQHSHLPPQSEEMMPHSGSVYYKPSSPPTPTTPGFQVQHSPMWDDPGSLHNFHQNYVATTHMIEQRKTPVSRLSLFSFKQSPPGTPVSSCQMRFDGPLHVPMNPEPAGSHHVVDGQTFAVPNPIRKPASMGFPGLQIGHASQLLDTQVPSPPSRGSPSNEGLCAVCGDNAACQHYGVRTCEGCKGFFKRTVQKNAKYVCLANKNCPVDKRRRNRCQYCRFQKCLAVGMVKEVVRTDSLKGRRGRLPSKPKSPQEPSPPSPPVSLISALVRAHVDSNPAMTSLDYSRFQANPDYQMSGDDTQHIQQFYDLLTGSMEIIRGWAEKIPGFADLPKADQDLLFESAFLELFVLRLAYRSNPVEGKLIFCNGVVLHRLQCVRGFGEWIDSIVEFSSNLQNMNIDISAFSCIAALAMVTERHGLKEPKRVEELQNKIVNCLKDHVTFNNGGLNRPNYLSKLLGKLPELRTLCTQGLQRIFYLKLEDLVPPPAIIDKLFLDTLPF
Myc proto-oncogene protein (Homo sapiens), sequence (P01106 whole entry, looked up): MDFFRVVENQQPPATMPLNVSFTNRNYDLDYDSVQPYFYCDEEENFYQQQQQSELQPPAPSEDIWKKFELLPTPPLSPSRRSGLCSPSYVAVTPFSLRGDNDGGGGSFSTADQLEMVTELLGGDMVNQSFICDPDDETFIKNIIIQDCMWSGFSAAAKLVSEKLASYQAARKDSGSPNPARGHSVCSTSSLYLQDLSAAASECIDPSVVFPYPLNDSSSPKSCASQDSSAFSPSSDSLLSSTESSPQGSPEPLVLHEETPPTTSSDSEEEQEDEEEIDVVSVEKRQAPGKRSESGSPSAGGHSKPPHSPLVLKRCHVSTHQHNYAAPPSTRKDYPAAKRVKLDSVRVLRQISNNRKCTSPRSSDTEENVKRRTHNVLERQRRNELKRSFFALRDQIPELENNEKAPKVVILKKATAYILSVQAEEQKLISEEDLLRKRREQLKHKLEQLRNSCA
Transcriptional activator Myb (Homo sapiens), sequence (P10242 whole entry, looked up): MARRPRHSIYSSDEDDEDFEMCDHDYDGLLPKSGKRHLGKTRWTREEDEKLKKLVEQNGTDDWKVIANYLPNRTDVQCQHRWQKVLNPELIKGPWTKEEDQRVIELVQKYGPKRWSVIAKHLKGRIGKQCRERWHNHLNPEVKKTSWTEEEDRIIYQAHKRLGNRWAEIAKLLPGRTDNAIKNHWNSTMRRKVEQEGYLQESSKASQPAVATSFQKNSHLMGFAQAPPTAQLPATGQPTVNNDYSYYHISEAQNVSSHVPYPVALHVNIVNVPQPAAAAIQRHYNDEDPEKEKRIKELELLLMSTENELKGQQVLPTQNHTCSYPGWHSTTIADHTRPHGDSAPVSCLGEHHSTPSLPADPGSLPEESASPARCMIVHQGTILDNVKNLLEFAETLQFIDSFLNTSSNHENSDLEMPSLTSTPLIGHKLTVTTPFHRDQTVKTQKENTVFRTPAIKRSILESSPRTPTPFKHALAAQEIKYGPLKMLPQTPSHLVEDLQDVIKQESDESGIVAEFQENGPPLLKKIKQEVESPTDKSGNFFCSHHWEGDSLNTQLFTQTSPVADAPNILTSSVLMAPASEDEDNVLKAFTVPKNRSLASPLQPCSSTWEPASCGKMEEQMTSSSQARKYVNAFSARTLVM
Cellular tumor antigen p53 (Homo sapiens), sequence (P04637 whole entry, looked up): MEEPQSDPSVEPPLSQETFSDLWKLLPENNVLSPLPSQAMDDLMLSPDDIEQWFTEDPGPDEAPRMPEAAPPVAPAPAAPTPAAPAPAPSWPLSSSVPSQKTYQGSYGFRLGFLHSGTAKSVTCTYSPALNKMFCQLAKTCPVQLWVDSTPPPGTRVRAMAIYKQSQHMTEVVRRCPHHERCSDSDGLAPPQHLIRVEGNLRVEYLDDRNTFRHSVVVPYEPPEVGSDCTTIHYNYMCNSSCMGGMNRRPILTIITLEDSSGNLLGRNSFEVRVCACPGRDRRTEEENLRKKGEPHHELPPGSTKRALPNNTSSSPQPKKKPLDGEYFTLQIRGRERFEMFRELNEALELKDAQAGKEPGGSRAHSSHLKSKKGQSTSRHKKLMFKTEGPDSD
Glucocorticoid receptor (Homo sapiens), sequence (P04150 whole entry, looked up, the tested form may be a part): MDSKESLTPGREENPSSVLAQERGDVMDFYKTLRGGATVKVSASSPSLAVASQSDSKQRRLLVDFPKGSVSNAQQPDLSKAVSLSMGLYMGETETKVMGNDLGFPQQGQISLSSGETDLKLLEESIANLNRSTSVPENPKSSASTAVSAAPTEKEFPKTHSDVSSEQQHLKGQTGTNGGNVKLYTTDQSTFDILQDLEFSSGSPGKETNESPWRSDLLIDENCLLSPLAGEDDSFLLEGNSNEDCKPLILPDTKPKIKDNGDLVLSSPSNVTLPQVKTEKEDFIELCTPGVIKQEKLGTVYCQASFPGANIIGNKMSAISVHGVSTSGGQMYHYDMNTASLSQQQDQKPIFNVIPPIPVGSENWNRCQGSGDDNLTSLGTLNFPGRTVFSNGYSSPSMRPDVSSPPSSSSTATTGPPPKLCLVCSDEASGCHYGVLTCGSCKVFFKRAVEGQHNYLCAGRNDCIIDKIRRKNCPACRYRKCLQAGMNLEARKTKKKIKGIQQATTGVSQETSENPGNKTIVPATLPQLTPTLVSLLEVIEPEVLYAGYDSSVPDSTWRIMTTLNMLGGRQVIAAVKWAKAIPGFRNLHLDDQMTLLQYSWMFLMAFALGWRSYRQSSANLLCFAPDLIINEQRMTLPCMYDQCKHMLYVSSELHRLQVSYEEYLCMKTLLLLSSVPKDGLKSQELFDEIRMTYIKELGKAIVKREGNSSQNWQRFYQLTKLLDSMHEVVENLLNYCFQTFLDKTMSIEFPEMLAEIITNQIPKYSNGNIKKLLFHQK

The AC50 is the concentration giving half of the maximal activity seen. With `CCN(CC)c1ccc(N=Nc2ccccc2)cc1`, the result in [1], in experiment [2], in [3], in experiment [4], in experiment [5] and in experiment [6] was inactive. Further, the outcome in experiment [7], in experiment [8], in [10], in experiment [11], in experiment [12] and in experiment [14] was inactive. Also, the outcome in experiment [15] and in experiment [16] was inactive. Moreover, the AC50 in [9] was 35.4 µM (active); in experiment [13] it was 3.86 µM (active); in experiment [17], 20 µM (active).

Regarding `CCOC(OCC)OCC`, the result in experiment [1], in [2], in experiment [4], in experiment [5], in experiment [18] and in experiment [6] was inactive. In addition, the outcome in [7], in [8], in [9], in experiment [10], in [11] and in [12] was inactive. Also, the result in experiment [13] and in experiment [15] was inactive.

Take `O=C(O)C(F)(F)C(F)(F)C(F)(F)C(F)(F)C(F)(F)C(F)(F)C(F)F`: the outcome in experiment [1], in experiment [2], in experiment [3], in experiment [4], in experiment [18] and in experiment [6] was inactive. In addition, the compound was classed as inactive in experiment [7], in experiment [8], in [9], in [10], in experiment [11] and in [12]. Besides, the compound was classed as inactive in experiment [14], in experiment [15], in experiment [16], in experiment [17] and in experiment [19]. Besides, the AC50 in experiment [13] is 100 µM (active).

In the case of `F[Si-2](F)(F)(F)(F)F`, the outcome in experiment [1], in experiment [2], in experiment [4], in experiment [5], in experiment [18] and in experiment [6] was inactive. The result in experiment [7], in experiment [8], in experiment [9], in experiment [10], in experiment [11] and in [12] was inactive. Further, the result in [13] and in experiment [15] was inactive.
